Results from PubChem BioAssay AID1159580 (chemical genetic matrix, 2015).
Where “and” joins values, the source holds several entries; their conditions need not be identical. Identical values can stand only once. Screen size: about 5,500 compounds; about 2,000 (36%) were called active. Not shown: some 18% with an inconclusive outcome. No stated cut-off is given here; in the data, active means normalized growth mostly below about 0.91 (no sharp cut-off); inconclusive means no clear call, values can overlap the other calls; inactive means mostly above about 0.92. The list shows a part of the results.

Assay: chemical genetic growth profiling, strain panel (AID 1159580);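 further: tested at 20 µM; growth read once vehicle control cultures reached saturation at 30 °C; 1 = growth at the plate median or of vehicle wells; lower values mean less growth of the strain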
Details: growth OD

Measured: normalized growth

CC(NC(C)(C)C)C(=O)c1cccc(Cl)c1 (stereo unspecified)
inactive: S. cerevisiae deletion strains, locus YJR075W, strain HOC1, active compounds read low 1.02 | S. cerevisiae deletion strains, locus YKL009W, strain mrt4, active compounds read low 0.977 | S. cerevisiae deletion strains, locus YKL068W, active compounds read low 1.02 | S. cerevisiae deletion strains, locus YKL085W, strain MDH1 (second series), active compounds read low 1.02 | S. cerevisiae deletion strains, locus YKL085W, strain MDH1, active compounds read low 1.02 | S. cerevisiae deletion strains, locus YKL160W, strain elf1, active compounds read low 0.996 | S. cerevisiae deletion strains, locus YKL190W, strain CNB1, active compounds read low 1.01 | S. cerevisiae deletion strains, locus YKR001C, strain vps1, active compounds read low 1.02 | S. cerevisiae deletion strains, locus YKR026C, strain gcn3, active compounds read low 0.995 | S. cerevisiae deletion strains, locus YKR091W, strain srl3, active compounds read low 0.998 | S. cerevisiae deletion strains, locus YLL001W, strain dnm1, active compounds read low 0.993 | S. cerevisiae deletion strains, locus YLL026W, active compounds read low 1 | S. cerevisiae deletion strains, locus YLL041C, strain sdh2, active compounds read low 1 | S. cerevisiae deletion strains, locus YLR027C, strain aat2, active compounds read low 1 | S. cerevisiae deletion strains, locus YLR039C, strain RIC1, active compounds read low 1.03 | S. cerevisiae deletion strains, locus YLR058C, strain SHM2, active compounds read low 1.01 | S. cerevisiae deletion strains, locus YLR102C, strain apc9, active compounds read low 1.03 | S. cerevisiae deletion strains, locus YLR113W, strain HOG1, active compounds read low 0.986 | S. cerevisiae deletion strains, locus YLR221C, strain rsa3, active compounds read low 1.01 | S. cerevisiae deletion strains, locus YLR258W, strain gsy2, active compounds read low 0.996 | S. cerevisiae deletion strains, locus YLR262C, strain YPT6 (second series), active compounds read low 0.977 | S. cerevisiae deletion strains, locus YLR262C, strain YPT6, active compounds read low 1.05 | S. cerevisiae deletion strains, locus YLR268W, strain sec22, active compounds read low 1.03 | S. cerevisiae deletion strains, locus YLR320W, strain mms22, active compounds read low 0.985 | S. cerevisiae deletion strains, locus YLR330W, strain CHS5, active compounds read low 1.01 | S. cerevisiae deletion strains, locus YLR342W, strain FKS1 (second series), active compounds read low 0.98 | S. cerevisiae deletion strains, locus YLR342W, strain FKS1, active compounds read low 0.997 | S. cerevisiae deletion strains, locus YLR357W, strain rsc2, active compounds read low 0.983 | S. cerevisiae deletion strains, locus YLR370C, strain arc18, active compounds read low 1 | S. cerevisiae deletion strains, locus YLR371W, strain rom2, active compounds read low 1.04 | S. cerevisiae deletion strains, locus YLR384C, strain iki3, active compounds read low 0.993 | S. cerevisiae deletion strains, locus YLR418C, strain cdc73, active compounds read low 1.03 | S. cerevisiae deletion strains, locus YML016C, strain PPZ1, active compounds read low 1.01 | S. cerevisiae deletion strains, locus YML032C, strain rad52, active compounds read low 1.03 | S. cerevisiae deletion strains, locus YML120C, strain ndi1, active compounds read low 1.01 | S. cerevisiae deletion strains, locus YML124C, strain tub3, active compounds read low 1.04 | S. cerevisiae deletion strains, locus YMR058W, strain fet3, active compounds read low 0.997 | S. cerevisiae deletion strains, locus YMR078C, strain ctf18, active compounds read low 1.04 | S. cerevisiae deletion strains, locus YMR125W, strain sto1, active compounds read low 0.999 | S. cerevisiae deletion strains, locus YMR129W, active compounds read low 1 | S. cerevisiae deletion strains, locus YMR205C, strain PFK2, active compounds read low 0.982 | S. cerevisiae deletion strains, locus YMR223W, strain ubp8, active compounds read low 1.01 | S. cerevisiae deletion strains, locus YMR231W, strain pep5, active compounds read low 0.997 | S. cerevisiae deletion strains, locus YMR263W, strain SAP30, active compounds read low 1.01 | S. cerevisiae deletion strains, locus YMR307W, strain GAS1, active compounds read low 1 | S. cerevisiae deletion strains, locus YNL067W, strain RPL9B, active compounds read low 1.01 | S. cerevisiae deletion strains, locus YNL071W, strain lat1, active compounds read low 1.01 | S. cerevisiae deletion strains, locus YNL128W, strain TEP1, active compounds read low 1.02 and 0.978 | S. cerevisiae deletion strains, locus YNL153C, strain GIM3, active compounds read low 1.01 | S. cerevisiae deletion strains, locus YNL175C, strain NOP13, active compounds read low 0.99 | S. cerevisiae deletion strains, locus YNL183C, strain NPR1, active compounds read low 0.965 | S. cerevisiae deletion strains, locus YNL197C, strain WHI3, active compounds read low 1.02 | S. cerevisiae deletion strains, locus YNL209W, strain ssb2, active compounds read low 1.01 | S. cerevisiae deletion strains, locus YNL224C, strain SQS1, active compounds read low 0.999 | S. cerevisiae deletion strains, locus YNL233W, strain BNI4, active compounds read low 0.999 | S. cerevisiae deletion strains, locus YNL248C, strain rpa49, active compounds read low 0.992 | S. cerevisiae deletion strains, locus YNL250W, strain rad50, active compounds read low 1.04 | S. cerevisiae deletion strains, locus YNL271C, strain bni1, active compounds read low 1.03 | S. cerevisiae deletion strains, locus YNL298W, strain CLA4, active compounds read low 1 | S. cerevisiae deletion strains, locus YNL307C, strain MCK1, active compounds read low 1.03 | S. cerevisiae deletion strains, locus YNL322C, strain KRE1 (second series), active compounds read low 0.995 | S. cerevisiae deletion strains, locus YNL322C, strain KRE1, active compounds read low 1.01 | S. cerevisiae deletion strains, locus YNR049C, strain mso1, active compounds read low 1.01 | S. cerevisiae deletion strains, locus YNR052C, strain pop2, active compounds read low 1.01 | S. cerevisiae deletion strains, locus YOL006C, strain TOP1, active compounds read low 1.05 | S. cerevisiae deletion strains, locus YOL012C, strain htz1 1.05 | S. cerevisiae deletion strains, locus YOL147C, strain pex11, active compounds read low 1.04 | S. cerevisiae deletion strains, locus YOR001W, strain rrp6, active compounds read low 1 | S. cerevisiae deletion strains, locus YOR061W, strain CKA2, active compounds read low 1.02 | S. cerevisiae deletion strains, locus YOR069W, strain VPS5, active compounds read low 1.01 | S. cerevisiae deletion strains, locus YOR070C, strain gyp1, active compounds read low 1 | S. cerevisiae deletion strains, locus YOR080W, strain dia2, active compounds read low 0.996 | S. cerevisiae deletion strains, locus YOR083W, strain WHI5 (second series), active compounds read low 1.01 | S. cerevisiae deletion strains, locus YOR083W, strain WHI5, active compounds read low 0.996 | S. cerevisiae deletion strains, locus YOR106W, strain vam3, active compounds read low 0.989 | S. cerevisiae deletion strains, locus YOR136W, strain idh2, active compounds read low 1.03 | S. cerevisiae deletion strains, locus YOR144C, strain elg1, active compounds read low 1.03 | S. cerevisiae deletion strains, locus YOR184W, strain ser1, active compounds read low 1.06 | S. cerevisiae deletion strains, locus YOR231W, strain MKK1, active compounds read low 1 | S. cerevisiae deletion strains, locus YOR265W, strain rbl2, active compounds read low 0.994 | S. cerevisiae deletion strains, locus YOR270C, strain vph1, active compounds read low 0.995 | S. cerevisiae deletion strains, locus YOR290C, strain snf2, active compounds read low 1.02 | S. cerevisiae deletion strains, locus YOR316C, strain cot1, active compounds read low 1.03 | S. cerevisiae deletion strains, locus YPL051W, strain arl3, active compounds read low 1 | S. cerevisiae deletion strains, locus YPL055C, strain LGE1, active compounds read low 1.02 and 0.98 | S. cerevisiae deletion strains, locus YPL078C, strain atp4, active compounds read low 0.998 | S. cerevisiae deletion strains, locus YPL106C, strain sse1, active compounds read low 0.976 | S. cerevisiae deletion strains, locus YPL240C, strain hsp82, active compounds read low 1 | S. cerevisiae deletion strains, locus YPL241C, strain CIN2, active compounds read low 1.01 and 0.988 | S. cerevisiae deletion strains, locus YPL256C, strain CLN2, active compounds read low 1.03 | S. cerevisiae deletion strains, locus YPR119W, strain clb2, active compounds read low 1.04 | S. cerevisiae deletion strains, locus YPR141C, strain kar3, active compounds read low 1.02 | S. cerevisiae deletion strains, locus YPR163C, strain tif3, active compounds read low 1.04 | S. cerevisiae deletion strains, locus YPR167C, strain met16, active compounds read low 1.03 | S. cerevisiae deletion strains, strain wtn01, active compounds read low 1.03 | S. cerevisiae strains, strain wild type, active compounds read low 1
